Laboratory results: PubChem BioAssay (EPA / NIEHS)
Inconclusive results are not listed. The source made the active and inactive calls. Rule for the calls: active = hit-call score of the fitted dose curve at least 0.9, where 1 is the maximum; inconclusive = response in the unintended direction; inactive = score below 0.9.

What follows are molecules tested against human Matrix Metalloproteinase-9 (MMP9), MMP9 (gene 4318) (UniProt P14780) (assay: NVS_ENZ_hMMP9: NovaScreen (NVS) Enzymatic Assay for human Matrix Metalloproteinase-9 (MMP9) (AID 2283190);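 note: cell-free recombinant MMP9 protease activity read by fluorescent substrate signal; active means inhibition seen as loss of fluorescence signal versus DMSO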).
In short: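 Cell-free fluorescence-intensity enzyme activity assay using extracted protein, read 1 h after dosing. Loss of signal versus DMSO baseline indicates inhibition; primary screen in duplicate at 25 uM, actives followed up in concentration series.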

Sequence of human Matrix Metalloproteinase-9 (MMP9), MMP9 (gene 4318) (P14780 whole entry, looked up): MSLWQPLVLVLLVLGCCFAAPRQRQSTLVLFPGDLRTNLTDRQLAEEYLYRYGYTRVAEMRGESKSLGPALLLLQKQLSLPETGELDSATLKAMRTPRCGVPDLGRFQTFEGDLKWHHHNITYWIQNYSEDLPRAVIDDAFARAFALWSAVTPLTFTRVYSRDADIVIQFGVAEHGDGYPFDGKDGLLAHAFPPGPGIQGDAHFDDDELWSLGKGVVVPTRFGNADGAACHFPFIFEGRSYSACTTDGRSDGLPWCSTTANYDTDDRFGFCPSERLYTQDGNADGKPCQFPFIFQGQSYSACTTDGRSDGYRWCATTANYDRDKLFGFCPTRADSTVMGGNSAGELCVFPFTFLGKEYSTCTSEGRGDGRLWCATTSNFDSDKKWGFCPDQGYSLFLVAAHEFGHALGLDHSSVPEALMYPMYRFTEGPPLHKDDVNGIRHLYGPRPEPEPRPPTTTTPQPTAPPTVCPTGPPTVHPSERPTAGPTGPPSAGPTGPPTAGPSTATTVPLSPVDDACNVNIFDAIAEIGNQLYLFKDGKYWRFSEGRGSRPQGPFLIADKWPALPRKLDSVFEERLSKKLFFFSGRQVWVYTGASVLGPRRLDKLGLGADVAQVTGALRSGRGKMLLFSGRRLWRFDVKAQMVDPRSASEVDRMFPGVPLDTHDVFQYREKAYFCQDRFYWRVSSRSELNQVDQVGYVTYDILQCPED

Row | Structure (SMILES) | outcome
1 | O=C(O)c1cc(Oc2ccc(C(F)(F)F)cc2Cl)ccc1[N+](=O)[O-] | inactive
2 | S=C1NCCN1 | inactive
3 | CCCOCC(=Nc1ccc(Cl)cc1C(F)(F)F)n1ccnc1 | inactive
4 | CC[C@H](C)[C@H]1O[C@]2(C=C[C@@H]1C)C[C@@H]1C[C@@H](C/C=C(\C)[C@@H](O[C@H]3C[C@H](OC)[C@@H](O[C@H]4C[C@H](OC)[C@@H](NC)[C@H](C)O4)[C@H](C)O3)[C@@H](C)/C=C/C=C3\CO[C@@H]4[C@H](O)C(C)=C[C@@H](C(=O)O1)[C@]34O)O2 | inactive
5 | Cc1ccn2nc(S(=O)(=O)Nc3c(F)cccc3F)nc2n1 | inactive
6 | CCOC(=O)CC(SP(=O)(OC)OC)C(=O)OCC (configuration not stated) | inactive
7 | COP(=O)(OC)SCn1c(=O)oc2cc(Cl)cnc21 | inactive
